# This is a sample that favours compounds with a hit; in the whole collection about 3.7% have one here.
# BoNT-A LC inh2 = BoNT/A light chain protease inhibitors, primary screen, biochemical, flow cytometry, MLPCN library; multiplex microsphere protease substrate cleavage; inhibition, % at 10 µM; 360,000 tested, 0.17% active; further: plate controls were buffer without enzyme for full effect and enzyme alone for no effect
# Vc quorum ag = inducers of Vibrio cholerae quorum light production without autoinducers, primary screen, BH1578 luxS cqsA deficient, single point; V. cholerae BH1578 lux reporter, luminescence, 6 h; activation, % at 18.7 µM; 350,000 tested, 0.16% active; AID 588436, 2011; in the data active means activation mostly above about 9.7%, no sharp cut-off; inconclusive means no clear call, values can overlap the other calls; inactive means mostly below about 3.7%
# BoNT F protease = BoNT/F light chain protease inhibitors, primary screen, biochemical, flow cytometry, MLPCN library. Botulinum neurotoxin type F light chain protease (Clostridium botulinum). Multiplex microsphere protease cleavage assay. inhibition, % at 10 µM. 360,000 tested, 0.22% active. AID 588497, 2011; in the data active means inhibition above about 35%, passing the limit was not always enough; inconclusive means no clear call, values can overlap the other calls; further: plate controls were buffer without enzyme for full effect and enzyme alone for no effect
# Anthrax LF inh2 = Bacillus anthracis LF protease inhibitors, primary screen, biochemical, multiplex microsphere, MLPCN library; Lethal factor (Bacillus anthracis), P15917; 360,000 tested, 0.12% active; multiplex microsphere protease cleavage assay; inhibition, % at 10 µM; further: plate controls were buffer without enzyme for full effect and enzyme alone for no effect
# BJeLR lethal = MLPCN primary cell-based screen for lethality selective to Ras in HRASV12 cells; 300,000 tested, 0.17% active; inhibition, % (test concentration not listed); BJeLR (HRASV12) viability, CellTiter-Glo ATP luminescence, 48 h; in the data active means inhibition above about 50%; inconclusive means no clear call, values can overlap the other calls
# Autofluor counter = compound fluorescence in toxin protease inhibitor counterscreen | compound autofluorescence counterscreen, microsphere flow cytometry; hits give high values | fluorescence intensity (no concentration beside the values) | AID 624483 | 360,000 tested, 3.1% active; in the data active means fluorescence intensity above about 16000; inconclusive means no clear call, values can overlap the other calls
# Numbers without * were called inactive; i = inactive; u = inconclusive; x = no result given. Unless noted, no stated cut-off is given here; in the data, active means inhibition above about 30%; inconclusive means no clear call, values can overlap the other calls; inactive means below that.
SMILES,BoNT-A LC inh2,Vc quorum ag,BoNT F protease,Anthrax LF inh2,BJeLR lethal,Autofluor counter
CCOC(=O)N1CCN(c2nc(C)c3c(n2)CC(C)CC3=O)CC1 (stereo not given),0.0,i,-1.1,-3.6,x,23668*
COc1ccccc1-c1csc(C(O)c2ccc(F)c(F)c2)n1 (stereo not given),0.1,-0.9,-1.1,-3.0,x,3523
Oc1ccc(Cl)cc1C=Nc1ccccc1Br,0.1,-0.3,-1.1,0.6,-12.2,2081
O=C(CSc1ncn[nH]1)c1ccc2c(c1)OCCO2,0.3,-0.4,-3.8,-0.3,8.8,10824
CN(Cc1ccc(Cl)cc1)C(=O)c1[nH]c(C(F)(F)F)nc1-c1ccccc1,-0.8,x,-2.1,-2.6,x,6206
CCc1nc2c(OCCOC)cccn2c1N(C)C(=O)c1ccco1,0.0,0.3,-5.6,-7.4,x,3764
O=C1NC[C@@H](CCCCN2C[C@H](Cc3ccc(O)cc3)N(CCc3ccccc3)C(=O)C2=O)N(CCC2CCCCC2)C1=O,0.0,x,-0.5,-2.4,x,4795
O=C1NCC(CN(c2ccccc2)c2ccccc2)O1 (stereo not given),3.0,12.5,4.3,-2.8,2.0,19299*
Cc1cccc(C)c1NC(=S)NC(=O)CCc1ccccc1,0.2,i,2.2,-1.5,-10.3,5612
O=c1cc(-c2ccccc2Cl)c2c([nH]1)CCC2,-0.7,i,-9.2,-8.9,11.0,5713
CCOc1ccccc1C=C1SC(=S)N(CC)C1=O,2.3,i,1.5,3.4,x,3880
Clc1ccc(Oc2cnc3ccccc3n2)cc1,-2.2,i,-3.8,-2.7,0.9,24944*
O=C(CCC(=O)c1cccs1)NCc1ccc(Cl)cc1,0.4,4.2,-1.2,0.0,5.4,2655
CC(=NCc1ccccc1)c1ccc(O)cc1O,0.2,i,4.0,-4.2,x,3928
COc1ccc(N2CCN(c3nc(NCCc4ccc(OC)c(OC)c4)nc(OC)n3)CC2)cc1,u,i,-0.3,-4.9,3.0,22889*
Cc1nc(Sc2ccccc2)c(C#N)c(C)c1[N+](=O)[O-],-0.2,-1.6,u,29.9*,-2.2,3839
CCC(C)c1ccc(O)c(NC(=S)NC(=O)c2cccs2)c1 (stereo not given),-0.3,i,-4.8,-5.2,x,3448
COc1ccc(-n2c(-c3ccco3)n[nH]c2=S)cc1,3.0,i,3.7,-3.3,-1.4,22219*
N#Cc1ccc(C(=O)Nc2ccc(N3CCN(C(=O)c4ccco4)CC3)cc2)c(F)c1,-1.9,i,-7.4,-0.5,4.6,24354*
Nc1c(S(=O)(=O)c2cccs2)c2nc3ccccc3nc2n1CC1CCCO1 (stereo not given),3.1,-0.2,4.0,0.7,x,22380*
O=C(O)C1Nc2ccc(Br)cc2C2C=CCC12 (stereo not given),x,-0.2,x,x,-8.9,x
COc1ccc(CCNC(=O)CSc2ccccn2)cc1,-0.1,-0.4,-1.8,-1.1,x,3982
CCc1nc2ccc(C(=O)N3CCN(S(=O)(=O)CC)CC3)cn2c1N(CC)CCOC,-0.5,i,-2.9,-0.3,x,2831
O=C(CSc1nnc2n1CCCN2C(=S)Nc1ccc(Cl)cc1)c1ccccc1,3.8,i,6.3,0.0,-0.3,20424*
O=C(CNC(=O)c1cccc(-n2cccc2)c1)Nc1ccccc1Br,-0.2,i,16.2,6.2,x,3846
SMILES,BoNT-A LC inh2,Vc quorum ag,BoNT F protease,Anthrax LF inh2,BJeLR lethal,Autofluor counter
Cc1cccc2cc(C(c3nnnn3C(C)(C)C)N3CCN(C(=O)c4ccco4)CC3)c(=O)[nH]c12 (stereo not given),1.7,i,-1.8,-2.7,1.7,5518
CCCC(=O)C1=C(O)C(C(=O)OC)C(C)(C)CC1=Nc1ccc(C)cc1 (stereo not given),0.2,-0.3,-9.8,-2.7,8.6,3386
CCOC(=O)C1=CCN(S(=O)(=O)c2ccccc2[N+](=O)[O-])C1c1ccc(C)cc1 (stereo not given),-0.4,x,-11.6,4.6,x,5331
NC(=O)C1CCN(CCC(=O)Nc2ccc(Br)cc2)CC1,0.2,i,-1.0,-2.7,-2.4,23853*
Cn1c(SCC#N)nnc1-c1ccc2c(c1)OCO2,-1.1,16.7*,4.1,-2.0,-5.9,9562
O=C(Nc1ccc(Cl)cn1)c1cccc(S(=O)(=O)N2CCOCC2)c1,4.4,5.3,5.7,-0.5,0.5,20815*
O=C(NCCCN1CCCC1=O)c1ccc2c(c1)OCO2,u,-2.5,1.0,1.2,x,20949*
C(=C\c1ccccc1)/CN1CCN(C(c2cccs2)c2nnnn2-c2ccc3c(c2)OCCO3)CC1 (stereo not given),-0.4,x,-6.2,-1.6,x,5500
Cc1cc(N2CCN(c3ccccc3)CC2)n2c(n1)nc1ccccc12,u,-0.7,7.8,2.0,-11.5,23762*
Cc1ccc(NC(=O)N(Cc2cccnc2)Cc2ccco2)cc1C,-3.2,-0.2,-4.1,-6.6,9.7,23168*
COC(=O)CSc1nnc(C)n1-c1cccc(C#N)c1,-5.8,i,-6.6,-0.9,-0.2,17539*
CN1C(=O)C(=Cc2ccc(N3CCCCC3)o2)C(=O)N(C)C1=S,6.6,-0.5,99.9*,9.2,2.6,9734
Cc1ccc(C(=O)Nc2ccc3c(c2)OCO3)o1,-0.1,i,-10.8,-1.1,12.6,2804
CCOC(=O)C1CCN(Cc2ccc(F)c(Br)c2)CC1,u,i,-1.3,-1.4,-3.8,20738*
CCCn1c(=S)[nH]c2cc(C(=O)N3CCc4ccccc43)ccc2c1=O,-1.8,-0.2,-2.8,-1.4,-3.4,21147*
CCCNC(=O)c1cc(SC)ccc1Cl,7.5,i,6.8,-9.1,-6.8,20823*
CCOC(=O)CCC(=O)Nc1ccccc1C(N)=O,u,-1.4,-3.4,-5.2,-2.5,22534*
Fc1ccc(-c2nnc(-c3ccc(F)cc3)o2)cc1,2.0,-0.6,8.9,-5.8,7.8,3107
C(=C\c1ccccc1)/CN1CCN(C(c2cc3ccccc3o2)c2nnnn2C2CCCCC2)CC1 (stereo not given),0.2,x,0.3,4.5,x,4464
COc1cc(/C=C2/N=C(c3ccccc3F)OC2=O)cc(Cl)c1OS(C)(=O)=O,-1.2,-0.1,-3.1,-6.3,0.6,20200*
CCCCNC(=O)CN1CCC2(O)CCCCC2C1c1ccccc1OC (stereo not given),0.4,i,-6.2,2.3,-7.1,3334
CCOCCCNC(=O)N[C@H](C(=O)OC)C(C)CC (stereo not given in full),0.0,-0.3,-2.2,-0.3,-10.6,6347
